Test [1] is described as follows: ATG_CMV_CIS: Attagene CIS-FACTORIAL HepG2 Assay for human CMV (Internal Marker) (AID 2282928).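 Further: endpoint acts as a background internal control marker rather than a target.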 As to conditions: HepG2 CMV promoter reporter, transcription factor profiling; actives raise or lower the signal. The method, boiled down: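 After transient transfection of HepG2 with reporter transcription units driven by cis-regulatory promoters, cells receive test chemical for 24 h. Labeled reporter amplicons, digested with HpaI, are sized and quantified by capillary electrophoresis against DMSO.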

Test [2] is described as follows: ATG_ISRE_CIS: Attagene CIS-FACTORIAL HepG2 Assay for human Interferon Regulatory Factor 1 (IRF1) binding to an Interferon-Stimulated Response Element (ISRE) (AID 2282948). As to conditions: HepG2 ISRE cis-reporter (Attagene), mRNA transcription readout; actives raise or lower the signal. The method, boiled down: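 Cell-based cis-reporter assay; HepG2; 24 h exposure; reporter mRNA by RT-PCR plus capillary electrophoresis fluorescence; activity in either direction scored relative to DMSO.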

Test [3] is described as follows: ATG_M_32_CIS: Attagene CIS-FACTORIAL HepG2 Assay for M32 Transcription Factor (Internal Marker) (AID 2282949).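 Further: background control marker of the multiplexed CIS panel rather than a real target.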 The conditions noted are these: HepG2 Attagene cis-factorial M32 reporter, mRNA; actives raise or lower the signal. In a few lines:
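Internal background marker read-out: RT-PCR/capillary electrophoresis fluorescence of reporter transcripts from transiently transfected HepG2 cells after 24 h chemical exposure. Activity fitted bidirectionally relative to DMSO negative control.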

The target in test [4] is Hepatocyte nuclear factor 6 (Homo sapiens) (UniProt Q9UBC0). Nature of the test: ATG_HNF6_CIS: Attagene CIS-FACTORIAL HepG2 Assay for human Hepatocyte Nuclear Factor 6 (HNF6) (AID 2282952). As to conditions: HepG2 Attagene cis-factorial HNF6 reporter transcription; actives raise or lower the signal. The method, boiled down:
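Cells are HepG2 carrying transiently transfected cis-promoter reporter units. Treatment lasts 24 h, after which reporter transcripts are reverse-transcribed, amplified, FAM-labelled and sized by capillary electrophoresis. DMSO serves as baseline.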

Test [5] has as its target Heat shock factor protein 1 (Homo sapiens) (UniProt Q00613). Nature of the test: ATG_HSE_CIS: Attagene CIS-FACTORIAL HepG2 Assay for human Heat Shock Transcription Factor 1 (HSE) (AID 2282953). The conditions noted are these: HepG2 HSE cis-reporter, Attagene RNA transcription; actives raise or lower the signal. The method, boiled down:
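HepG2, transient MRTU transfection, cis-promoter reporters (endogenous TF activity). 24 h compound. RNA → oligo(dT) RT → PCR → 6-FAM primer extension → HpaI cut → CE. Bidirectional fit vs DMSO.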

Test [6] can be described thus: ATG_RORE_CIS: Attagene CIS-FACTORIAL HepG2 Assay for human RAR-related Orphan Receptor Element (RORE) (AID 2282959). The conditions noted are these: HepG2 Attagene cis-factorial RORE reporter, mRNA; actives raise or lower the signal. In a few lines:
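HepG2 cells carrying transiently transfected cis-regulated reporter units; RORE-driven reporter mRNA quantified 24 h post-dosing by RT-PCR, 6-FAM primer extension, HpaI digestion and capillary electrophoresis. Bidirectional fit versus DMSO.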

For test [7], the target named is Signal transducer and activator of transcription 3 (Homo sapiens) (UniProt P40763). Nature of the test: ATG_STAT3_CIS: Attagene CIS-FACTORIAL HepG2 Assay for human Signal Transducer and Activator of Transcription 3 (STAT3) (AID 2282963). The conditions noted are these: HepG2, Attagene cis-factorial STAT3 reporter transcription; actives raise or lower the signal. In a few lines: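 Values derive from bidirectional fits relative to DMSO of reporter mRNA levels, measured by RT-PCR with capillary electrophoresis, in HepG2 cells carrying transiently transfected cis-regulated reporter units and exposed 24 h.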
Chain of Signal transducer and activator of transcription 3 (Homo sapiens) (P40763 whole entry, looked up): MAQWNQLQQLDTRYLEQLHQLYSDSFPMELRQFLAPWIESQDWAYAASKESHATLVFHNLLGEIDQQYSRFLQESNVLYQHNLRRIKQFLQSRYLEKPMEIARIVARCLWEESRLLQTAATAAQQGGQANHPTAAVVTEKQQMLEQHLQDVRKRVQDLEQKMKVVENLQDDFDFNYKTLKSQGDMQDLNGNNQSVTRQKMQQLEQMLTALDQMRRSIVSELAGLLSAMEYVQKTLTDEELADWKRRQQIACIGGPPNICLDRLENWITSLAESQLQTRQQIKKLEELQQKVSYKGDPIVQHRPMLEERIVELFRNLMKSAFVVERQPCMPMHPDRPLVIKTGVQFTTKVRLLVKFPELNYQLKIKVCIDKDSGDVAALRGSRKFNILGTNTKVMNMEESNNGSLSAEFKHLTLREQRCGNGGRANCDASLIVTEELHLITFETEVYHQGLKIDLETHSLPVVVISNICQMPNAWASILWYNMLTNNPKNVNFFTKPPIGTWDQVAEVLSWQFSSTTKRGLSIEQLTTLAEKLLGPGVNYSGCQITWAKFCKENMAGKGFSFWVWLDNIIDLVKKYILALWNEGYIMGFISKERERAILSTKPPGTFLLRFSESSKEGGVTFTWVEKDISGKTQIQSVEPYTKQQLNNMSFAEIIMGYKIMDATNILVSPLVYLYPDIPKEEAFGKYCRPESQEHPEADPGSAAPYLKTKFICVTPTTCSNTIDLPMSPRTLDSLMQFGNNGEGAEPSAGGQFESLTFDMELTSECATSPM

Test [8] is described as follows: ATG_TA_CIS: Attagene CIS-FACTORIAL HepG2 Assay for human TA Basal Promoter (AID 2282964). The conditions noted are these: HepG2 Attagene CIS-factorial TA basal promoter reporter; actives raise or lower the signal. The method, boiled down: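 Read-out: fluorescent reporter-transcript fragments resolved by capillary electrophoresis after RT-PCR and HpaI digestion. Source: HepG2 cells carrying transiently transfected multi-reporter cis constructs, treated 24 h. Endpoint fitted bidirectionally relative to DMSO.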

Test [9] in a line: ATG_TCF_b_cat_CIS: Attagene CIS-FACTORIAL HepG2 Assay for human T-Cell-Factor with beta-catenin (TCF/b-cat) (AID 2282965). As to conditions: HepG2 TCF/beta-catenin cis-reporter transcription, actives raise or lower the signal. The method, boiled down:
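Cells of the HepG2 line carry transiently transfected reporter units whose promoters respond to endogenous factors. Twenty-four hours post-dosing, reporter mRNA induction is measured by fluorescent RT-PCR and capillary electrophoresis, with DMSO as baseline.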

Test [10] can be described thus: ATG_TAL_CIS: Attagene CIS-FACTORIAL HepG2 Assay for human TAL Basal Promoter (AID 2282966).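 Further: background control endpoint measuring basal TAL promoter reporter mRNA not a specific factor.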 The conditions noted are these: HepG2 Attagene cis-factorial TAL promoter reporter; actives raise or lower the signal. The method, boiled down:
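Steps: transfect HepG2 with multiple reporter transcription units; dose 24 h; isolate RNA, reverse-transcribe, PCR-amplify, label with 6-FAM, digest with HpaI; resolve by capillary electrophoresis. Bidirectional fitting against DMSO baseline.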

Test [11] in a line: ATG_TGFb_CIS: Attagene CIS-FACTORIAL HepG2 Assay for human Transforming Growth Factor (TGF) (AID 2282967). As to conditions: HepG2 Attagene CIS TGFb reporter, mRNA transcription; actives raise or lower the signal. In a few lines: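 Transient MRTU transfection of HepG2 (FuGene 6). Dose 24 h. TriZol RNA, oligo(dT) RT, PCR, 6-FAM primer extension, HpaI cut, CE. Bidirectional fit, DMSO = baseline.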

Test [12] can be described thus: ATG_VDRE_CIS: Attagene CIS-FACTORIAL HepG2 Assay for human Vitamin D Receptor Element (VDRE) (AID 2282968). As to conditions: HepG2 VDRE cis-reporter transcription, actives raise or lower the signal. The method, boiled down:
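Cell-based multiplexed reporter format in human liver HepG2 cells, 24 h post-dose. Fluorescence from capillary electrophoresis of reporter cDNA gives the signal, with DMSO as negative control and baseline.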

Test [13] concerns the target X-box-binding protein 1 (Homo sapiens) (UniProt P17861). The test is described as follows: ATG_Xbp1_CIS: Attagene CIS-FACTORIAL HepG2 Assay for human X-box Binding Protein 1 (XBP1) (AID 2282972). As to conditions: HepG2 XBP1 cis-element reporter, Attagene multiplex; actives raise or lower the signal. In a few lines:
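Fluorescence-labelled cDNA fragments from reporter transcripts, separated by capillary electrophoresis, give the signal. Source: HepG2 cells transfected with promoter-driven reporter units, harvested 24 h post-dose. DMSO served as reference for bidirectional curve fitting.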

In test [14] the target is Transcriptional activator Myb (Homo sapiens) (UniProt P10242). Nature of the test: ATG_Myb_CIS: Attagene CIS-FACTORIAL HepG2 Assay for human Myeloblastosis (Myb) Proto-Oncogene Transcription Factor (AID 2282986). The conditions noted are these: HepG2 Attagene CIS-FACTORIAL Myb reporter transcription; actives raise or lower the signal. In a few lines:
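Transiently transfected HepG2 cells carrying a multiplexed cis-promoter reporter set report endogenous Myb activity after 24 h compound exposure. Reporter mRNA is read by RT-PCR with capillary electrophoresis of fluorescent products, fitted bidirectionally against DMSO.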

For test [15], the target named is Nuclear respiratory factor 1 (Homo sapiens) (UniProt Q16656). Nature of the test: ATG_NRF1_CIS: Attagene CIS-FACTORIAL HepG2 Assay for human Nuclear Respiratory Factor 1 (NRF1) Orphan Gene (AID 2282987). As to conditions: HepG2 NRF1 cis-element reporter, Attagene multiplex; actives raise or lower the signal. In a few lines:
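HepG2 cells transiently transfected with multiple cis-regulated reporter units, exposed 24 h. Reporter mRNAs measured by RT-PCR, fluorescent labelling, HpaI digestion and capillary electrophoresis; bidirectional fitting against DMSO.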

Test [16] deals with Myc proto-oncogene protein (Homo sapiens) (UniProt P01106). Nature of the test: ATG_Myc_CIS: Attagene CIS-FACTORIAL HepG2 Assay for human Myelocytomatosis (Myc) Proto-Oncogene Transcription Factor (AID 2282990). As to conditions: HepG2, Attagene cis-reporter transcription factor activity; actives raise or lower the signal. In a few lines: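 Fluorescence intensity of reporter-specific cDNA fragments, separated by capillary electrophoresis, gives the signal. Transfected HepG2 cells carrying cis-promoter reporter constructs are incubated with compound for 24 h; DMSO serves as baseline.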
Chain of Myc proto-oncogene protein (Homo sapiens) (P01106 whole entry, looked up, the tested form may be a part): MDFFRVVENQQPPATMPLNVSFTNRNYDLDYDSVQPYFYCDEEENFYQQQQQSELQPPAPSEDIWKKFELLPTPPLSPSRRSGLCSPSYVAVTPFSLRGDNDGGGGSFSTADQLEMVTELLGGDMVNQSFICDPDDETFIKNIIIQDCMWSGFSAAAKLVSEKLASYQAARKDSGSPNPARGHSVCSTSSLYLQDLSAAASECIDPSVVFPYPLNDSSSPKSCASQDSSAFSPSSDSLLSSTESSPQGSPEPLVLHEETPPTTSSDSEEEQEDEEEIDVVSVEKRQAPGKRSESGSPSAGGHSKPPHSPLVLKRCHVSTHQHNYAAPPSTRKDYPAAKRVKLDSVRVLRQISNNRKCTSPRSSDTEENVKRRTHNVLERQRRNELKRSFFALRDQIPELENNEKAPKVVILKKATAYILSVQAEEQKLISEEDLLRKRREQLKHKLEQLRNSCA

A short description of test [17]: ATG_NRF2_ARE_CIS: Attagene CIS-FACTORIAL HepG2 Assay for human Nuclear Factor Erythroid 2 Related Factor 2 (NFR2) response to Antioxidant Response Elements (ARE) (AID 2282992). As to conditions: HepG2 Attagene ARE/NRF2 reporter, transcription factor activity; actives raise or lower the signal. The method, boiled down: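 Multiplexed reporter mRNA profiling in HepG2 after a 24 h chemical exposure. Curves fitted in both directions relative to DMSO negative control.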

Test [18] in a line: ATG_Oct_MLP_CIS: Attagene CIS-FACTORIAL HepG2 Assay for human Octamer-Binding Transcription Factor (Oct) (AID 2282993). As to conditions: HepG2 Attagene cis-factorial Oct reporter, mRNA; actives raise or lower the signal. In a few lines:
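Transient MRTU transfection of HepG2 → 24 h compound treatment → RNA isolation, reverse transcription, PCR → 6-FAM primer extension, HpaI digest → capillary electrophoresis. Activity fitted both directions against DMSO.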

Test [19] is described as follows: ATG_NF_kB_CIS: Attagene CIS-FACTORIAL HepG2 Assay for human Nuclear Factor Kappa B (NF-kB) (AID 2282991). As to conditions: HepG2 Attagene cis-factorial NF-kB reporter mRNA; actives raise or lower the signal. The method, boiled down: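 HepG2 cells transfected with cis-promoter-driven reporter units, so endogenous transcription factor activity is measured. Reporter mRNA quantified 24 h after dosing by RT-PCR and capillary electrophoresis, with bidirectional fitting against DMSO.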

The target of test [20] is Cellular tumor antigen p53 (Homo sapiens) (UniProt P04637). Nature of the test: ATG_p53_CIS: Attagene CIS-FACTORIAL HepG2 Assay for human p53 Transcription Factor (AID 2282994). The conditions noted are these: HepG2 p53 cis-element reporter, Attagene mRNA; actives raise or lower the signal. In a few lines: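 Multiplexed reporter mRNA assay in human HepG2 liver cells; cis-regulated units report endogenous factor activity. Values come from bidirectional curve fitting against DMSO negative control after 24 h treatment.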
Chain of Cellular tumor antigen p53 (Homo sapiens) (P04637 whole entry, looked up): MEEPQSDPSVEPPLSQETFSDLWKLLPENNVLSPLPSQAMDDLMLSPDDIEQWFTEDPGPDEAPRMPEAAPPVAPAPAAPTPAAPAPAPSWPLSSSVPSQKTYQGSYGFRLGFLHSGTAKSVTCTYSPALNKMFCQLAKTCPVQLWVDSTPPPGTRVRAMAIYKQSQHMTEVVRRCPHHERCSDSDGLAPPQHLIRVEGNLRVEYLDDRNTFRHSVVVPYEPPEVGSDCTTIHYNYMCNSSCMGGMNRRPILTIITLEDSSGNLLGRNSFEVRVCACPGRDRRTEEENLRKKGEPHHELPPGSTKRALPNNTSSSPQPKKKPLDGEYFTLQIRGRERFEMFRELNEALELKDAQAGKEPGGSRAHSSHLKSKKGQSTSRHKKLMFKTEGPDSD

The source made the active and inactive calls. How the source made its calls: active means hit-call score of the fitted dose curve at least 0.9, where 1 is the maximum; inactive means score below 0.9.

Chain of Transcriptional activator Myb (Homo sapiens) (P10242 whole entry, looked up): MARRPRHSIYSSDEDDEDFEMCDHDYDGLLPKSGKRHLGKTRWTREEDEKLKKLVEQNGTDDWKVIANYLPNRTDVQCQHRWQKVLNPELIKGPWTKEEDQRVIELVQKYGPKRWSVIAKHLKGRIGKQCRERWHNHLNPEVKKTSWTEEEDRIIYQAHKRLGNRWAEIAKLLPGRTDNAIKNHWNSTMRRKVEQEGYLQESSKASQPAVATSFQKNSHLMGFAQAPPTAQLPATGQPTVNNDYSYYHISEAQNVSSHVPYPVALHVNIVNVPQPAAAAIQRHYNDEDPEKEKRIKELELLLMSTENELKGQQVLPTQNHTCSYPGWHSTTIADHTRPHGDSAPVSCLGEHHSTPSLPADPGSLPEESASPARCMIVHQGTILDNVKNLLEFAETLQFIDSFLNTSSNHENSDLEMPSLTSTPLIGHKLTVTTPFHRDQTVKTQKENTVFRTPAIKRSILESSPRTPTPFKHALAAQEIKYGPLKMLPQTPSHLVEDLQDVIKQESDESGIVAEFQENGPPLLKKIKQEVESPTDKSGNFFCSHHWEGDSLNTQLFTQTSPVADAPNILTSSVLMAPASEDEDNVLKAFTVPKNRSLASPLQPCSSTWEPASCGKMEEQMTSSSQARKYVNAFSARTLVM
Chain of Nuclear respiratory factor 1 (Homo sapiens) (Q16656 whole entry, looked up): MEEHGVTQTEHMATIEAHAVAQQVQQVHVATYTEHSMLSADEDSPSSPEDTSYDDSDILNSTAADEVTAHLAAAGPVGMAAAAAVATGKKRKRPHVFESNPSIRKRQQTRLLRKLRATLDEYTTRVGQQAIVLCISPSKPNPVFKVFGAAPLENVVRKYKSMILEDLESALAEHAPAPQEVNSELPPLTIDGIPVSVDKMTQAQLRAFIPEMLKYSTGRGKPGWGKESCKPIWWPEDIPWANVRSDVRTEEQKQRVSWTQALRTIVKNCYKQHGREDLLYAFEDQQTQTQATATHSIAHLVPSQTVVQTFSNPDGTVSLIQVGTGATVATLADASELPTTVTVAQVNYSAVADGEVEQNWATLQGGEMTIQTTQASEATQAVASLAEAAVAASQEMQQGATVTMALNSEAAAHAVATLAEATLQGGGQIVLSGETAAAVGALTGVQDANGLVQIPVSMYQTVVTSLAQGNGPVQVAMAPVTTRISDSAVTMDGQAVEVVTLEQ
Chain of Hepatocyte nuclear factor 6 (Homo sapiens) (Q9UBC0 whole entry, looked up): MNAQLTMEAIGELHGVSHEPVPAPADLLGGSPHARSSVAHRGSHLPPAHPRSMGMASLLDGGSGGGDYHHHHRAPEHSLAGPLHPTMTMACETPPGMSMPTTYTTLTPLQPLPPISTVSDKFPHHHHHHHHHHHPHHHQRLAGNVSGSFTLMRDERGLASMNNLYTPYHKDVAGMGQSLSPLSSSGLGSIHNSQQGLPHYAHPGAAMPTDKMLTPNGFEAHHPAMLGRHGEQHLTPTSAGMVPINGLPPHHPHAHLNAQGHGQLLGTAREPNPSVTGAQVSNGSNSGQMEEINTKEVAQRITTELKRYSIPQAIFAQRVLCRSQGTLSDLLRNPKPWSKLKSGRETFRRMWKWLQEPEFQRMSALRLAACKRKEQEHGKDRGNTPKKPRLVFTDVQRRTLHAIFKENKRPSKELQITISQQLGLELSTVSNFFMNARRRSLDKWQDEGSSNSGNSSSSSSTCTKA
Chain of Heat shock factor protein 1 (Homo sapiens) (Q00613 whole entry, looked up): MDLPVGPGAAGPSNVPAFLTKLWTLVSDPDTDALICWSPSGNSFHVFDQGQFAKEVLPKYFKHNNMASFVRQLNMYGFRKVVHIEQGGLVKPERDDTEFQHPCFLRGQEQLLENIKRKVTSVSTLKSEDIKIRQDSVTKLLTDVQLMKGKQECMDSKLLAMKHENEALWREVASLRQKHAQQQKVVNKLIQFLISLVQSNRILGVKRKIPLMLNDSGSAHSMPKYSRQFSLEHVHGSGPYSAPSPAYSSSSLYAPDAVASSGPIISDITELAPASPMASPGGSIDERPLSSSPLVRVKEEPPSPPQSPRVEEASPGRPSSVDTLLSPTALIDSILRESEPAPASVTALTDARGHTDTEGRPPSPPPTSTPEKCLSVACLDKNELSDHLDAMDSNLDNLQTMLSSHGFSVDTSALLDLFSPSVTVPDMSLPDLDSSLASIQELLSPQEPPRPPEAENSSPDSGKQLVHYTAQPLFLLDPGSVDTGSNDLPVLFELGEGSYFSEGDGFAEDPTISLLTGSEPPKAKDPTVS
Chain of X-box-binding protein 1 (Homo sapiens) (P17861 whole entry, looked up, the tested form may be a part): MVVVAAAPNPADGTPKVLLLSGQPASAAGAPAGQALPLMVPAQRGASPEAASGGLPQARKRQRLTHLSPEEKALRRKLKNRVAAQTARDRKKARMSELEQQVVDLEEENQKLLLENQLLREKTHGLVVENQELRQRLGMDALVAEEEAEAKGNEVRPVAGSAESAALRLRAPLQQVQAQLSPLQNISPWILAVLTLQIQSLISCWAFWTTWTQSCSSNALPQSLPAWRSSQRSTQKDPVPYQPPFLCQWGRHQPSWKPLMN

Turning to `CCNCC`, the result in [1], in test [2], in test [3], in test [4], in [5] and in test [6] was inactive. The outcome in [7], in [8], in test [9], in test [10], in test [11] and in [12] was inactive. For the same molecule, the result in [13], in test [14], in [15], in test [16], in test [17] and in test [18] was inactive.
For the molecule `Cc1ncc(C[n+]2csc(CCO)c2C)c(N)n1`, the call in test [1], in [4], in [6], in test [7], in test [8] and in test [9] was inactive. Moreover, the molecule was classed as inactive in test [10], in test [11], in test [12], in test [13], in test [14] and in [15]. Besides, the call in test [16], in test [19], in [17], in test [18] and in test [20] was inactive.
On to `O=c1c2ccccc2c(=O)c2c1cc(Cl)c1[nH]c3c([nH]c12)c(Cl)cc1c(=O)c2ccccc2c(=O)c13`, for which the molecule was called inactive in [1], in test [2], in test [4], in test [5], in [6] and in test [8]. The molecule was called inactive in test [9], in [10], in test [11], in test [12], in [13] and in [14]. Also, the outcome in test [15], in test [16], in test [17], in test [18] and in test [20] was inactive.
Take `CCCCCCC1CCOC1=O` (configuration not stated): the call in test [1], in test [3], in [4], in test [5], in test [6] and in test [8] was inactive. Also, the outcome in test [9], in [10], in test [11], in test [12], in test [13] and in test [14] was inactive. The call in [15], in test [16], in test [19], in test [17], in test [18] and in [20] was inactive.
A word on the AC50: it is the midpoint of the concentration-response curve, whichever way the signal moves. In the case of `O=S(=O)(c1ccccc1)c1ccccc1`, the molecule was classed as inactive in test [1], in [2], in test [3], in [4], in [5] and in test [6]. In addition, the result in [7], in test [8], in [9], in test [10], in [11] and in test [13] was inactive. Besides, the molecule was called inactive in [14], in test [15], in [16], in test [17], in [18] and in test [20]. Moreover, the AC50 in test [12] was 31.4 µM (active).
Regarding `SCc1ccco1`, the results for the AC50 in test [1] and in test [17] were 62.8 µM (active) and 71.2 µM (active), respectively. Moreover, the call in [2], in [3], in test [4], in test [5], in [6] and in [7] was inactive. In addition, the outcome in test [9], in [10], in test [11], in test [12], in test [13] and in [14] was inactive. Moreover, the call in [15], in [16], in test [19], in [18] and in test [20] was inactive.
In the case of `CC1CCCC1.[C-]#[O+].[C-]#[O+].[C-]#[O+].[Mn]`, the result in test [1], in test [4], in [5], in [6], in test [7] and in test [8] was inactive. The outcome in [9], in [10], in test [11], in test [12], in test [13] and in [14] was inactive. Besides, the call in test [15], in [16], in test [19], in [17], in [18] and in [20] was inactive. Also, in [2], the AC50 was 35.2 µM (active).

The record behind these values is PubChem BioAssay (EPA / NIEHS).
